This is part of a sample that, as a whole, favours compounds with a hit. Of some 79,000 tested, about 15% had one in any assay. Unmarked numbers belong to inactive results. The source made the active and inactive calls. Rule as the data show it: active = growth inhibition above about 70%; inactive = the rest.
Tests used:
[1] = NCI Yeast Anticancer Drug Screen. Data for the rad50 strain (AID 155);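 also: 0% = growth of vehicle-only cultures of the same strain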; settings: S. cerevisiae rad50 strain growth inhibition, hits give high values
In short: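 Compounds were tested on a yeast strain with an engineered DNA damage repair alteration; the reported value is growth inhibition normalised to vehicle treatment.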

[2] = NCI Yeast Anticancer Drug Screen. Data for the mec2-1 strain (AID 157); settings: S. cerevisiae mec2-1 strain, hits give high values
In short: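 Cells of the genetically defined mec2-1 yeast strain are incubated with test compound. Inhibition of growth is calculated against vehicle-treated controls.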

[3] = NCI Yeast Anticancer Drug Screen. Data for the sgs1 mgt1 strain (AID 161);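 also: 0% = growth of cultures given vehicle only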; settings: S. cerevisiae sgs1 mgt1 strain, hits give high values
In short: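 Inhibition of yeast growth, normalised to vehicle-treated controls, is reported for a strain bearing genetic alterations in DNA damage repair.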

[4] = NCI Yeast Anticancer Drug Screen. Data for the cln2 rad14 strain (AID 165);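 also: 0% = growth equal to vehicle treated cultures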; settings: S. cerevisiae cln2 rad14 strain, hits give high values
In short: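 The screen exposed genetically defined yeast (cln2 rad14) to test compounds and scored growth inhibition relative to vehicle-treated controls.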

[5] = NCI Yeast Anticancer Drug Screen. Data for the bub3 strain (AID 167); settings: S. cerevisiae bub3 mutant strain, hits give high values
In short: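 Growth of a checkpoint-deficient yeast mutant is measured after compound exposure. Values represent inhibition relative to vehicle.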

[6] = NCI Yeast Anticancer Drug Screen. Data for the mlh1 rad18 strain (AID 175); settings: S. cerevisiae mlh1 rad18 strain growth inhibition, hits give high values
In short: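 Compound-treated yeast growth, normalised to vehicle controls. Strain bears defined DNA repair mutations.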

[7] = at 5.0 µM (retest, dose inferred, filed as 0.5)
[8] = at 50.0 µM (retest, dose inferred, filed as 5.0)

| SMILES | growth inhibition [1, 7] | growth inhibition [1, 8] | growth inhibition ([1]; at 50.0 µM) | growth inhibition [2, 7] | growth inhibition [2, 8] | growth inhibition ([2]; at 50.0 µM) | growth inhibition [3, 7] | growth inhibition [3, 8] | growth inhibition ([3]; at 50.0 µM) | growth inhibition [4, 7] | growth inhibition [4, 8] | growth inhibition ([4]; at 50.0 µM) | growth inhibition [5, 7] | growth inhibition [5, 8] | growth inhibition ([5]; at 50.0 µM) | growth inhibition [6, 7] | growth inhibition [6, 8] | growth inhibition ([6]; at 50.0 µM) |
| --- | --- | --- | --- | --- | --- | --- | --- | --- | --- | --- | --- | --- | --- | --- | --- | --- | --- | --- |
| OC(c1cc(-c2ccc(Cl)cc2Cl)nc2ccccc12)C1CCCCN1 (stereo not given) | -6% | 98% (active) | 98.8% (active) | -4% | 99% (active) | 72.2% (active) | -5% | 99% (active) | 99.1% (active) | -3% | 97% (active) | 64.7% | 0% | 99% (active) | 98.8% (active) | -6% | 99% (active) | 97.3% (active) |
| Cc1nc(Nc2ccccc2)sc1C(=O)NNc1ccc([N+](=O)[O-])cc1[N+](=O)[O-] | 19% | 19% | 12.6% | 7% | 7% | 40.2% | -6% | -6% | 60.8% | 14% | 14% | 28.4% | 15% | 15% | 43% | 20% | 20% | 66.2% |
| Clc1ccc(CSc2ncnc3c2ncn3C2CCCCO2)cc1 (stereo not given) | -5% | 97% (active) | 97.5% (active) | -7% | 96% (active) | 97.5% (active) | 15% | 92% (active) | 97.5% (active) | -20% | 88% (active) | 94.3% (active) | -15% | 78% (active) | 95.8% (active) | 3% | 96% (active) | 97% (active) |
| O=c1c2cc(Cl)ccc2[nH]c2cc(O)cc(O)c12 | -18% | 25% | 70.5% (active) | -43% | 3% | -12.4% | -9% | 11% | 21.5% | -15% | 16% | 11.9% | -13% | 39% | 15.1% | -20% | 45% | 15.9% |
| OC1(c2ccccc2)CCN(c2c3ccccc3nc3ccccc23)CC1 | 0% | 63% | 98.9% (active) | 3% | 75% (active) | 99.5% (active) | 6% | 75% (active) | 97.6% (active) | 5% | 30% | 99% (active) | 0% | 58% | 99.3% (active) | -2% | 68% | 99.4% (active) |
| Cc1ccc(Nc2nc3nc[nH]c3c(=O)[nH]2)cc1CO | 2% | 13% | -4.35% | 10% | 2% | -12.4% | -12% | 14% | -0.6% | -2% | -4% | 0% | 2% | -4% | -8.75% | 15% | 7% | 4.8% |
| C(=C/c1cnnc2ccccc12)/c1ccccn1 | 5% | 79% (active) | 67.2% | 8% | 43% | 6.2% | 6% | 44% | 14.8% | 0% | 42% | 45.8% | -7% | 28% | -4.45% | 1% | 42% | 38.4% |
| CC(C)c1cccc(O)c1O | 7% | 1% | 87.2% (active) | -7% | 14% | 89.4% (active) | 9% | 13% | 82.3% (active) | 23% | 38% | 86.3% (active) | -1% | 45% | 89.5% (active) | -1% | 4% | 86.9% (active) |
| NNC(=O)c1ccccc1SSc1ccccc1C(=O)NN | 82% (active) | 99% (active) | 99.3% (active) | 81% (active) | 99% (active) | 99.7% (active) | 74% (active) | 99% (active) | 99.7% (active) | 51% | 99% (active) | 98.7% (active) | 98% (active) | 99% (active) | 99.1% (active) | 71% (active) | 99% (active) | 99.4% (active) |
| COC(=O)C1(C)CC2C(C)(CCC3(C)C4=CC=C5C(=CC(=O)C(O)=C5C)C4(C)CCC23C)CC1O (stereo not given) | 44% | 98% (active) | 85.8% (active) | 44% | 98% (active) | 87.9% (active) | 48% | 98% (active) | 90.3% (active) | 51% | 97% (active) | 88% (active) | 75% (active) | 98% (active) | 87.3% (active) | 50% | 96% (active) | 85.8% (active) |
| O=[N+]([O-])c1ccccc1Oc1ccc([N+](=O)[O-])c(C(F)(F)F)c1 | -4% | 83% (active) | 80.1% (active) | -2% | 74% (active) | 82.7% (active) | 0% | -24% | 92.5% (active) | -8% | 45% | 45.9% | 2% | 92% (active) | 95.3% (active) | -1% | 90% (active) | 92.7% (active) |
| Clc1ccc(COC(CN2CCOCC2)c2ccccc2)c(Cl)c1 (stereo not given) | 2% | 89% (active) | 94.8% (active) | 8% | 92% (active) | 96.2% (active) | 19% | 98% (active) | 96% (active) | 11% | 83% (active) | 98.2% (active) | 23% | 95% (active) | 94.9% (active) | 11% | 87% (active) | 97.6% (active) |
| CCOC(CC)C(O)(c1ccc(N(C)C)cc1)c1ccc(N(C)C)cc1 (stereo not given) | -2% | 94% (active) | 98.3% (active) | -1% | 69% | 98.2% (active) | 0% | 95% (active) | 98.6% (active) | -3% | 63% | 97.5% (active) | 4% | 88% (active) | 98.7% (active) | 1% | 98% (active) | 98.2% (active) |
| O=C(O)C/C(=C\c1ccco1)C(=O)O | -8% | 9% | 44.9% | -4% | -9% | -11.5% | -4% | -2% | -30.6% | -1% | -1% | 38% | -8% | -13% | -27.9% | -4% | -7% | -16.4% |
| COC(=O)CNC(=O)C(F)(F)F | -160% | -152% | 81.8% (active) | -47% | -49% | 68.1% | -61% | -58% | 71.7% (active) | -61% | -66% | 75.6% (active) | -65% | -73% | 59.1% | -141% | -111% | 80.5% (active) |
| COc1cccc2c1C(=O)c1c(O)c3c(c(O)c1C2=O)C[C@@](O)(/C(C)=N\NC(N)=O)C[C@@H]3OC1CC(N)C(O)C(C)O1 (stereo not given in full) | 30% | 83% (active) | 88.8% (active) | 52% | 34% | 43.8% | 6% | 30% | 36.9% | 7% | 30% | 1.5% | 6% | 45% | 35.6% | 8% | 7% | 57% |
| Nc1ncnc2c1cnn2C1CCCCC1 | 3% | 79% (active) | 30.2% | -2% | 46% | 58.8% | 0% | 45% | 14.9% | -1% | 68% | 36.3% | -2% | 58% | 32.7% | 1% | 75% (active) | 71.2% (active) |
| CC1=Cc2cc3[n-]c(cc4nc(cc5[n-]c(cc1n2)cc5C)C(C)=C4CCC(=O)O)c(CCC(=O)O)c3C.[Pd+2] | 0% | 72% (active) | 15.1% | 2% | 55% | 26% | 0% | 80% (active) | 12.2% | -11% | 61% | 62.8% | -3% | 69% | 7.7% | -1% | 73% (active) | 10.6% |
| C=C1C(=O)OC2/C=C(\C(=O)O)CC/C=C(\C)CC(OC(=O)/C=C(\C)CC)C12 (stereo not given) | -1% | 79% (active) | 94% (active) | -5% | 79% (active) | 68.2% | -1% | 79% (active) | 77.1% (active) | -19% | 69% | 69.8% | -7% | 84% (active) | 84.2% (active) | -4% | 93% (active) | 77.1% (active) |
| Cc1cccc(Cc2cccc(Cl)c2)c1O | -1% | 95% (active) | 99.3% (active) | -1% | 98% (active) | 99.8% (active) | 3% | 89% (active) | 99.6% (active) | -4% | 90% (active) | 99% (active) | -9% | 94% (active) | 99.1% (active) | 8% | 96% (active) | 98.9% (active) |

Reference: PubChem BioAssay (NCI)
